Calls of active or inactive are those of the source. How the source made its calls: active means hit-call score of the fitted dose curve at least 0.9, where 1 is the maximum; inactive means score below 0.9.

Test [1] deals with CCAAT/enhancer-binding protein beta (Homo sapiens) (UniProt P17676). Description: ATG_C_EBP_CIS: Attagene CIS-FACTORIAL HepG2 Assay for human CCAAT/Enhancer Binding Protein (C/EBP) beta (AID 2282927). Conditions: HepG2 Attagene cis-factorial transcription factor reporter; actives raise or lower the signal. The method in brief:
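Following a 24 h incubation with test chemical, transfected HepG2 cells yielded RNA whose reporter transcripts were quantified by RT-PCR and fluorescent capillary electrophoresis, with DMSO serving as baseline for bidirectional fitting.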

A short description of test [2]: ATG_DR4_LXR_CIS: Attagene CIS-FACTORIAL HepG2 Assay for human Liver X Receptor (LXR), DR4 submotif (AID 2282929). Particulars: HepG2 Attagene DR4 cis-reporter, mRNA transcription; actives raise or lower the signal. The method in brief: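 After transient transfection with multiplexed cis-promoter reporter units, HepG2 cells received test chemicals for 24 h. Reporter mRNA induction, detected by fluorescence after RT-PCR and capillary electrophoresis, was scored relative to DMSO.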

The nature of test [3]: ATG_AP_2_CIS: Attagene CIS-FACTORIAL HepG2 Assay for human Activator Protein 2 (AP-2) (AID 2282932). Particulars: HepG2 AP-2 cis-reporter, Attagene transcription factor profiling; actives raise or lower the signal. The method in brief: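 Bidirectional curve fitting against DMSO was applied to reporter mRNA signals from HepG2 cells 24 h after dosing. Cis-promoter reporter units, transiently transfected, were read by RT-PCR plus capillary electrophoresis.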

In test [4] the target is Transcription factor E2F1 (Homo sapiens) (UniProt Q01094). Description: ATG_E2F_CIS: Attagene CIS-FACTORIAL HepG2 Assay for human E2F Transcription Factor 1 (AID 2282935). Particulars: HepG2 Attagene cis-reporter, E2F reporter RNA transcripts; actives raise or lower the signal. In a few lines:
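Multiplexed cis-reporter assay: HepG2, transient transfection, 24 h dosing, mRNA quantitation by labeled RT-PCR and CE.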

Test [5] can be described thus: ATG_E_Box_CIS: Attagene CIS-FACTORIAL HepG2 Assay for human Enhancer Box (E-box) (AID 2282936). Particulars: HepG2 E-box cis-reporter transcription, actives raise or lower the signal. In a few lines: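 Multiplexed CIS reporter system in transiently transfected HepG2 cells measures native transcription factor activity. Reporter RNA after 24 h exposure is profiled by RT-PCR-capillary electrophoresis.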

Test [6] is described as follows: ATG_M_19_CIS: Attagene CIS-FACTORIAL HepG2 Assay for M19 Transcription Factor (Internal Marker) (AID 2282939). Conditions: HepG2 Attagene CIS-FACTORIAL M19 internal marker reporter; actives raise or lower the signal. In a few lines:
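Signals come from fluorescence of labelled reporter-specific PCR fragments resolved by capillary electrophoresis, following 24 h treatment of HepG2 cells transfected with cis-promoter reporter units; activity was fitted in both directions relative to DMSO.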

Test [7] can be described thus: ATG_GLI_CIS: Attagene CIS-FACTORIAL HepG2 Assay for human Zinc Finger Protein GLI1 (AID 2282945). Particulars: HepG2, Attagene cis-factorial reporter mRNA, GLI element; actives raise or lower the signal. The method in brief:
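HepG2 cells transiently transfected with cis-promoter multiplexed reporter units report endogenous transcription factor activity. After 24 h chemical exposure, reporter mRNA was quantified by RT-PCR, 6-FAM labelling, HpaI digestion and capillary electrophoresis, with bidirectional fitting against DMSO.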

Test [8] in a line: ATG_ISRE_CIS: Attagene CIS-FACTORIAL HepG2 Assay for human Interferon Regulatory Factor 1 (IRF1) binding to an Interferon-Stimulated Response Element (ISRE) (AID 2282948). Particulars: HepG2 ISRE cis-reporter (Attagene), mRNA transcription readout; actives raise or lower the signal. In a few lines:
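Transfected HepG2 (multiple reporter transcription units, cis elements) dosed 24 h. RNA → oligo(dT) RT → PCR → 6-FAM primer extension → HpaI → CE. DMSO = negative control/baseline.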

Test [9] can be described thus: ATG_M_32_CIS: Attagene CIS-FACTORIAL HepG2 Assay for M32 Transcription Factor (Internal Marker) (AID 2282949).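 Further: background control marker of the multiplexed CIS panel rather than a real target.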 Conditions: HepG2 Attagene cis-factorial M32 reporter, mRNA; actives raise or lower the signal. The method in brief: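 Fluorescent capillary electrophoresis peaks of HpaI-digested, FAM-labelled RT-PCR reporter products give the signal. Source: transiently transfected human liver HepG2 cells, 24 h after chemical dosing; bidirectional fitting against DMSO.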

Test [10] can be described thus: ATG_PXRE_CIS: Attagene CIS-FACTORIAL HepG2 Assay for human Pregnane X Receptor Element (PXRE) (AID 2282957). Particulars: HepG2 Attagene CIS-FACTORIAL PXRE reporter, mRNA; actives raise or lower the signal. The method in brief: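 Cis-element reporter mRNA in human hepatoma HepG2 cells is measured 24 h post-dosing by RT-PCR, primer-extension labeling and capillary electrophoresis; gain or loss of signal is fitted relative to DMSO.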

Test [11] is described as follows: ATG_Sox_CIS: Attagene CIS-FACTORIAL HepG2 Assay for human SRY-box transcription factor (SOX) (AID 2282960). Conditions: HepG2 Attagene cis-factorial SOX reporter, mRNA; actives raise or lower the signal. The method in brief:
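Using transiently transfected HepG2 cells, reporter transcription driven by cis elements was assessed 24 h after dosing. Signal was fluorescence of capillary-separated RT-PCR products, with DMSO defining baseline activity.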

For test [12], the target named is Transcription factor Sp1 (Homo sapiens) (UniProt P08047). Description: ATG_Sp1_CIS: Attagene CIS-FACTORIAL HepG2 Assay for human Specificity Protein 1 (Sp1) (AID 2282961). Particulars: HepG2 Sp1 cis-reporter transcription, actives raise or lower the signal. The method in brief:
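After transient transfection of HepG2 cells with cis-promoter reporter units and 24 h chemical treatment, reporter transcripts were quantified by RT-PCR and capillary electrophoresis fluorescence. Gain- and loss-of-signal fitted against DMSO.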

Test [13] has as its target Signal transducer and activator of transcription 3 (Homo sapiens) (UniProt P40763). Description: ATG_STAT3_CIS: Attagene CIS-FACTORIAL HepG2 Assay for human Signal Transducer and Activator of Transcription 3 (STAT3) (AID 2282963). Particulars: HepG2, Attagene cis-factorial STAT3 reporter transcription; actives raise or lower the signal. The method in brief:
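Transcript-level reporter assay. HepG2 transient MRTU transfection, 24 h exposure, fluorescence detection after RT-PCR and CE; DMSO baseline.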

Test [14] is described as follows: ATG_TA_CIS: Attagene CIS-FACTORIAL HepG2 Assay for human TA Basal Promoter (AID 2282964). Conditions: HepG2 Attagene CIS-factorial TA basal promoter reporter; actives raise or lower the signal. In a few lines: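 Fluorescence from labelled RT-PCR reporter fragments, separated by capillary electrophoresis, gives the signal. Cells: HepG2 transiently carrying multiple reporter units, 24 h chemical dosing. Gain or loss relative to DMSO.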

Test [15] in a line: ATG_TCF_b_cat_CIS: Attagene CIS-FACTORIAL HepG2 Assay for human T-Cell-Factor with beta-catenin (TCF/b-cat) (AID 2282965). Particulars: HepG2 TCF/beta-catenin cis-reporter transcription, actives raise or lower the signal. In a few lines: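 Using capillary electrophoresis as the read-out, labelled reporter cDNA fragments from transiently transfected HepG2 were sized and quantified. Exposure lasted 24 hours; activity in either direction was referenced to DMSO.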

Test [16] in a line: ATG_TAL_CIS: Attagene CIS-FACTORIAL HepG2 Assay for human TAL Basal Promoter (AID 2282966).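 Further: background control endpoint measuring basal TAL promoter reporter mRNA not a specific factor.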 Particulars: HepG2 Attagene cis-factorial TAL promoter reporter; actives raise or lower the signal. The method in brief:
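In this cell-based multiplex, HepG2 liver cells bearing cis-promoter reporter constructs are dosed for 24 hours. Total RNA is reverse-transcribed and amplified, labelled fragments are sized by capillary electrophoresis, and signal changes are fitted bidirectionally versus DMSO.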

Test [17] addresses X-box-binding protein 1 (Homo sapiens) (UniProt P17861). Description: ATG_Xbp1_CIS: Attagene CIS-FACTORIAL HepG2 Assay for human X-box Binding Protein 1 (XBP1) (AID 2282972). Conditions: HepG2 XBP1 cis-element reporter, Attagene multiplex; actives raise or lower the signal. The method in brief: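 HepG2, transient MRTU transfection (cis-promoter driven), 24 h compound exposure. Total RNA → oligo(dT) RT → PCR → 6-FAM labeling → HpaI cut → CE. Bidirectional fit vs DMSO.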

Test [18] addresses Transcriptional activator Myb (Homo sapiens) (UniProt P10242). Description: ATG_Myb_CIS: Attagene CIS-FACTORIAL HepG2 Assay for human Myeloblastosis (Myb) Proto-Oncogene Transcription Factor (AID 2282986). Particulars: HepG2 Attagene CIS-FACTORIAL Myb reporter transcription; actives raise or lower the signal. The method in brief:
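Multiplexed cis-reporter system in HepG2: transient transfection, 24 h treatment, mRNA readout by RT-PCR and capillary electrophoresis. Both increases and decreases are scored versus DMSO negative control.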

Test [19] deals with Myc proto-oncogene protein (Homo sapiens) (UniProt P01106). Description: ATG_Myc_CIS: Attagene CIS-FACTORIAL HepG2 Assay for human Myelocytomatosis (Myc) Proto-Oncogene Transcription Factor (AID 2282990). Conditions: HepG2, Attagene cis-reporter transcription factor activity; actives raise or lower the signal. In a few lines: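 Multiplexed cis-reporter transcription in HepG2 cells after 24 h chemical treatment. Reporter mRNA measured by RT-PCR and capillary electrophoresis fluorescence; activity fitted bidirectionally against DMSO control.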

The nature of test [20]: ATG_Oct_MLP_CIS: Attagene CIS-FACTORIAL HepG2 Assay for human Octamer-Binding Transcription Factor (Oct) (AID 2282993). Conditions: HepG2 Attagene cis-factorial Oct reporter, mRNA; actives raise or lower the signal. In a few lines:
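HepG2, transient MRTU transfection, cis promoter elements; 24 h dosing; RT-PCR/CE fluorescence read-out of reporter mRNA; fit both directions vs DMSO.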

CCAAT/enhancer-binding protein beta (Homo sapiens), sequence (P17676 whole entry, looked up): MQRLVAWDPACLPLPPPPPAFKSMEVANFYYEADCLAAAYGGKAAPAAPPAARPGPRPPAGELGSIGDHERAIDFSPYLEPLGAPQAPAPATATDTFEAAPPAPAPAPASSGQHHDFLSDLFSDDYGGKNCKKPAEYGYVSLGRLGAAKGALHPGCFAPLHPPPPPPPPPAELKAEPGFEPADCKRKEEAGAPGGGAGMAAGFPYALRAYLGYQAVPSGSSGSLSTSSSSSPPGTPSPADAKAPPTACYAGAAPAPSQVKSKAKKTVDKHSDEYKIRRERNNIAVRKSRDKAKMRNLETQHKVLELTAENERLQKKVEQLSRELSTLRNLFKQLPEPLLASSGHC
Transcription factor Sp1 (Homo sapiens), sequence (P08047 whole entry, looked up): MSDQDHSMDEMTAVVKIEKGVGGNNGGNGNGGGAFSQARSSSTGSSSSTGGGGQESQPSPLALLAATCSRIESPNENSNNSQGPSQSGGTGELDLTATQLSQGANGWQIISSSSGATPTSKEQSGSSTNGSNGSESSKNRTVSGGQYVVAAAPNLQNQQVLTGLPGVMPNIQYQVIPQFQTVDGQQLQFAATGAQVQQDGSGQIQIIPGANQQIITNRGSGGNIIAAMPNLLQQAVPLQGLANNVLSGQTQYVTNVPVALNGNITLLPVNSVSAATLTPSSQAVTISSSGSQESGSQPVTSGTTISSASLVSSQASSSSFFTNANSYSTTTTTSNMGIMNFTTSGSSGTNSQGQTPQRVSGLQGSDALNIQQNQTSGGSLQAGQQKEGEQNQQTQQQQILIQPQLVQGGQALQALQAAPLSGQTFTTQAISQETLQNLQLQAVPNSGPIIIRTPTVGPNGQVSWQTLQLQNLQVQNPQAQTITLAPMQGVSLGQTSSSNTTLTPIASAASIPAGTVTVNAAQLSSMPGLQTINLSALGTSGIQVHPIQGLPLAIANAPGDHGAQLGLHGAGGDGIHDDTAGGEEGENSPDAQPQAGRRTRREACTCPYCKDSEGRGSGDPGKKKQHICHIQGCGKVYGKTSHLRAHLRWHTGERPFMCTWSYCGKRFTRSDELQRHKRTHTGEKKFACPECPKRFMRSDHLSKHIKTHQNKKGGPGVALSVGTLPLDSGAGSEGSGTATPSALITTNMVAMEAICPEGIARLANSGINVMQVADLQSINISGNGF
Signal transducer and activator of transcription 3 (Homo sapiens), sequence (P40763 whole entry, looked up): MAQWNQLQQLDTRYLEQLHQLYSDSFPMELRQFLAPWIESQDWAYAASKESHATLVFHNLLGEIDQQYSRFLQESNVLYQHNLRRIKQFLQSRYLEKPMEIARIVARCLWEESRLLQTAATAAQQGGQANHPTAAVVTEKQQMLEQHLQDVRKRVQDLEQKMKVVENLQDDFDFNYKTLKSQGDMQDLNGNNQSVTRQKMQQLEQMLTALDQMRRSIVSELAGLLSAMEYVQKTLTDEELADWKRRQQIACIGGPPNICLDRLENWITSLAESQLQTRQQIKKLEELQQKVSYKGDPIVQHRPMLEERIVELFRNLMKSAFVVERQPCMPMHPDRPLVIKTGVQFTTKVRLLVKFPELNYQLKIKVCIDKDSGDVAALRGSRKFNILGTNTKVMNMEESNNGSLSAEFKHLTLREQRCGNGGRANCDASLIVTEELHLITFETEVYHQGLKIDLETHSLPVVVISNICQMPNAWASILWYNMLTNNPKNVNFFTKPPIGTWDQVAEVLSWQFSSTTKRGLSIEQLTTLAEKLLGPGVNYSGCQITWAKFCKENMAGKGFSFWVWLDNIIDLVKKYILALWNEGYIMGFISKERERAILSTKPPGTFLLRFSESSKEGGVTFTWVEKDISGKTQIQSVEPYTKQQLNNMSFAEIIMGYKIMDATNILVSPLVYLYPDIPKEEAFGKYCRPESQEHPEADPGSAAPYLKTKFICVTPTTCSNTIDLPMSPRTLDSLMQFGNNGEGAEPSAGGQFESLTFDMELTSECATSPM
Myc proto-oncogene protein (Homo sapiens), sequence (P01106 whole entry, looked up): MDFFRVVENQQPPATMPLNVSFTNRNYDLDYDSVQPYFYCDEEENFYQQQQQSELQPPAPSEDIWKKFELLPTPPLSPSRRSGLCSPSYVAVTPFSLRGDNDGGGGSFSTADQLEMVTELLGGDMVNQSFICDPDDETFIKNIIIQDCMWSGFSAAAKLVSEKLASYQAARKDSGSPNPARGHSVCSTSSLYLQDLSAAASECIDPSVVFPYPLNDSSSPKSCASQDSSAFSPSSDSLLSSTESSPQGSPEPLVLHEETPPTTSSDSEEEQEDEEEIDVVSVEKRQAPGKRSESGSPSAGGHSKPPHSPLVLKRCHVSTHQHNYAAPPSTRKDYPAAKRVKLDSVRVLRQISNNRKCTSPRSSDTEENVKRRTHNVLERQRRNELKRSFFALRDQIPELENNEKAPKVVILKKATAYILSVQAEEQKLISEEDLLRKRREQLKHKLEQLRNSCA
Transcription factor E2F1 (Homo sapiens), sequence (Q01094 whole entry, looked up): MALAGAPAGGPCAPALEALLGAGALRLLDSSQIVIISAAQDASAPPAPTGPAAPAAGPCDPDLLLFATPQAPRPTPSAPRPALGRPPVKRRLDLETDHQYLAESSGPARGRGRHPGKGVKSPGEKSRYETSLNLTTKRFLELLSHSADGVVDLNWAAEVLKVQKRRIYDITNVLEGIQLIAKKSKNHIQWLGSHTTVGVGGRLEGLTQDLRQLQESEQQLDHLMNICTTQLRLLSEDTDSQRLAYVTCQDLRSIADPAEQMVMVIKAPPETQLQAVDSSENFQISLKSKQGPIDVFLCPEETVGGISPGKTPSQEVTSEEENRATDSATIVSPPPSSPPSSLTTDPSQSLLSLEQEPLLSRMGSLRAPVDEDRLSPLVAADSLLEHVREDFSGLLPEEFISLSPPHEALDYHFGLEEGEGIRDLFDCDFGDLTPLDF
Transcriptional activator Myb (Homo sapiens), sequence (P10242 whole entry, looked up): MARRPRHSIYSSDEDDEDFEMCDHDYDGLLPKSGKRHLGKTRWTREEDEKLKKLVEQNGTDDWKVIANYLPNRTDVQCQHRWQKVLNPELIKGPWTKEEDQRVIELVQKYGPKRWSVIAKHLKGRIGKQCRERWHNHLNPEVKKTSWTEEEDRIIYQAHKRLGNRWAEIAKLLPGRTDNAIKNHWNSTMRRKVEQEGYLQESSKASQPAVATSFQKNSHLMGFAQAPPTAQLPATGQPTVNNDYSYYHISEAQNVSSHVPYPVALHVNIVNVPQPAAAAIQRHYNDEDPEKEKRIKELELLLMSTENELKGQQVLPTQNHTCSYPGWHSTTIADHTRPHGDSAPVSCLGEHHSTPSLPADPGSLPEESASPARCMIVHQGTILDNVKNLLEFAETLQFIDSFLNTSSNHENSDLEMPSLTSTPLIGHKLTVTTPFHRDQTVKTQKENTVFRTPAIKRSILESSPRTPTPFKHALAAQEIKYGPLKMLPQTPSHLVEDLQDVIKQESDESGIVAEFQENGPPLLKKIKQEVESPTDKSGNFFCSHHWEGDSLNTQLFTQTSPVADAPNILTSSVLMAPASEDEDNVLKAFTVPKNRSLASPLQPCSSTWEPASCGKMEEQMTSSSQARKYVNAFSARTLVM
X-box-binding protein 1 (Homo sapiens), sequence (P17861 whole entry, looked up): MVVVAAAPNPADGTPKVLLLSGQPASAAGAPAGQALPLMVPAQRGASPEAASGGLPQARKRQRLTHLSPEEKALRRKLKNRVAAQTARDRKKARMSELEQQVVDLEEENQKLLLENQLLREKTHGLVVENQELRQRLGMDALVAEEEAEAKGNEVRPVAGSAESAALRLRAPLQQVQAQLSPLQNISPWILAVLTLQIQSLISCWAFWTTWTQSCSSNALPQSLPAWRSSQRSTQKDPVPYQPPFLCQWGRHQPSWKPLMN

Turning to `O=S(=O)(c1ccccc1)c1ccccc1`, the result in test [1], in test [2], in test [3], in [4], in test [5] and in [6] was inactive. The outcome in [7], in test [8], in test [9], in test [11], in [12] and in [13] was inactive. Also, the outcome in test [14], in test [15], in [16], in test [17], in [18] and in test [19] was inactive. Also, the compound was classed as inactive in [20]. Moreover, the AC50 in test [10] is 20.1 µM (active).
In the case of `N#CCCCl`, the outcome in test [1], in test [2], in [3], in test [4], in [5] and in [6] was inactive. Moreover, the outcome in test [7], in test [8], in test [9], in test [10], in test [11] and in [12] was inactive. Moreover, the compound was classed as inactive in [13], in [14], in [15], in test [16], in [17] and in test [18]. For the same compound, the call in test [19] and in [20] was inactive.
In the case of `O=C(O)C(Br)Br`, the result in [1], in test [2], in test [3], in test [4], in test [5] and in [6] was inactive. The call in test [7], in [8], in [9], in [10], in test [11] and in test [12] was inactive. Also, the result in test [13], in test [14], in test [15], in test [16], in test [17] and in [18] was inactive. In addition, the call in [19] and in [20] was inactive.
In the case of `COC(C)(C)CCC[C@H](C)C/C=C/C(C)=C/C(=O)OC(C)C`, the result in test [1], in [3], in test [4], in test [5], in test [6] and in test [8] was inactive. In addition, the result in test [9], in test [11], in test [12], in test [13], in test [14] and in test [15] was inactive. The compound was classed as inactive in test [16], in test [17], in test [19] and in test [20]. Moreover, the AC50 in test [2] was 72.9 µM (active); in [7], 145 µM (active); in test [10], 1.43 µM (active); in test [18] it was 165 µM (active).
In the case of `Cc1cc(C)c(C2=C(OC(=O)CC(C)(C)C)C3(CCCC3)OC2=O)c(C)c1`, the result in test [1], in test [3], in test [4], in test [5], in [6] and in [9] was inactive. Also, the call in test [11], in test [13], in test [14], in test [15], in [16] and in test [18] was inactive. The AC50 in test [2] was 28.5 µM (active); in test [7] it was 163 µM (active); in [8], 168 µM (active); in test [10] it was 7.83 µM (active); in test [12], 88.6 µM (active); in test [17], 104 µM (active). The half-maximal activity concentration (AC50) in test [19] is 189 µM (active); in [20], 128 µM (active).
For `Nc1ccc(-c2ccc(N)c(N)c2)cc1N`, the outcome in test [1], in test [2], in [3], in test [4], in test [5] and in test [6] was inactive. Besides, the compound was classed as inactive in test [7], in test [8], in test [9], in [10], in test [11] and in [12]. In addition, the compound was called inactive in test [13], in test [14], in test [15], in [16], in test [17] and in test [18]. For the same compound, the compound was classed as inactive in [19] and in test [20].
With `COC(=O)COc1ccc(Cl)cc1Cl`, the result in test [1], in test [2], in test [3], in test [4], in [5] and in test [6] was inactive. For the same compound, the compound was called inactive in test [7], in test [8], in test [9], in test [10], in [11] and in test [12]. Also, the call in test [13], in [14], in [15], in test [16], in [17] and in test [18] was inactive. Further, the call in [19] and in [20] was inactive.

These data come from PubChem BioAssay (EPA / NIEHS).
